TPT1 inhibitor: Candida albicans TPT1 enzyme inhibitors, primary screen, biochemical, fluorescence polarization; recombinant caTPT1, FP RNA substrate dephosphorylation; inhibition, % at 5 µM; 300,000 tested, 0.81% active;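 active = inhibition above the mean of all tested compounds plus 3 SD, set per screening campaign, cut at about 24% in these data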;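 note: plate controls were DMSO alone for no effect and ferristatin control at 100 nM for full effect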
RTF Ca sens act: cardiac RTF calcium sensitivity activators, primary screen, biochemical, IANBD-TnC fluorescence, EC20 calcium | Troponin I, cardiac muscle (Homo sapiens) + Troponin T, cardiac muscle (Homo sapiens) + … | activation, % at 7.2 µM | IANBD-labeled TnC RTF fluorescence at EC20 calcium; 0% EC20 calcium, 100% full calcium | 340,000 tested, 0.24% active;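 active = activation above the mean over all tested compounds plus 3 SD, cut at about 30% in these data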;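 note: rise in fluorescence read as greater calcium sensitivity of cardiac thin filaments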
RTF Ca sens inh: cardiac RTF calcium sensitivity inhibitors, primary screen, biochemical, IANBD-TnC fluorescence, EC70 calcium | 340,000 tested, 0.12% active | IANBD-labeled cardiac RTF, Ca2+ fluorescence | inhibition, % at 7.15 µM | Troponin I, cardiac muscle (Homo sapiens) + Troponin T, cardiac muscle (Homo sapiens) + …;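 active = inhibition above the mean inhibition of all tested compounds plus 3 SD, cut at about 17% in these data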;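 note: assay run at fixed EC70 calcium of 1.6 mM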
IDE cell activ: human IDE activators in live cells, primary screen, fluorescence polarization, HEK cells, FAbeta-B substrate; Insulin-degrading enzyme (Homo sapiens), P14735; FAbeta-B cleavage; 0% vehicle, 100% cell-free pure enzyme wells; activation, % at 5.96 µM; 340,000 tested, 0.073% active;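 active = activation above the mean of all tested compounds plus 3 SD, set per screening campaign, cut at about 17% in these data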
Target sequence (P14735 whole entry, looked up): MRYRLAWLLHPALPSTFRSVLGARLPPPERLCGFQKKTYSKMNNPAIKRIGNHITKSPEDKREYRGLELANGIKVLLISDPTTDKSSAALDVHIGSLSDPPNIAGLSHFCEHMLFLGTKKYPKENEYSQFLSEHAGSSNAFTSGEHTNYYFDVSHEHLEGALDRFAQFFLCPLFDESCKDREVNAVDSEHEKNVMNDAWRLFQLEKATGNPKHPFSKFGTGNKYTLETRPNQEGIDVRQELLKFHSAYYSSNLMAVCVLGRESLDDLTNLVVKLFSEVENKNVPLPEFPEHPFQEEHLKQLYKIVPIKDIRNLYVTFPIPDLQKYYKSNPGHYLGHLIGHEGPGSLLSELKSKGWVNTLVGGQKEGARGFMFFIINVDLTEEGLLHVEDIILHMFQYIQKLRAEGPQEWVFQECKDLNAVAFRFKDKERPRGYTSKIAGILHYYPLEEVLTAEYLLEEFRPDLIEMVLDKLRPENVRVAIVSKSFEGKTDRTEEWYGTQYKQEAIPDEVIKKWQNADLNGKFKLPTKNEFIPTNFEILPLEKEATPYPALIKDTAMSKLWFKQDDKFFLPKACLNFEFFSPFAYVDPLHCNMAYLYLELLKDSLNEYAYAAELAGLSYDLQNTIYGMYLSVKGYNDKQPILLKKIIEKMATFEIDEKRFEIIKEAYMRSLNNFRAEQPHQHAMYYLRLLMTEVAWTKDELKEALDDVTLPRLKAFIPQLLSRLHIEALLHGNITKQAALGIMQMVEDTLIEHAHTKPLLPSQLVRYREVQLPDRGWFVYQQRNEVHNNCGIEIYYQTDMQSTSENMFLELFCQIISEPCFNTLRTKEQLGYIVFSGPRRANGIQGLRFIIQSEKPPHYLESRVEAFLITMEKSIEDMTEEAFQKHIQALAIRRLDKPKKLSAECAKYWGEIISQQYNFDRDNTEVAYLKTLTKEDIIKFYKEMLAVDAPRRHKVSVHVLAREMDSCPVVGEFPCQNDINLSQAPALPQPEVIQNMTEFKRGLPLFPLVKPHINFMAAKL
IDE inh: human IDE inhibitors in live cells, primary screen, fluorescence polarization, HEK cells, FAbetaB substrate; Insulin-degrading enzyme (Homo sapiens), P14735; FAbetaB cleavage; inhibition, % at 5.59 µM; 320,000 tested, 0.41% active; AID 434962, 2010;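 active = percent inhibition above the average of all tested compounds plus 3 SD, set per screening campaign, cut at about 16% in these data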;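 note: IDE supplied by intact live HEK cells; FP after avidin binding of uncleaved biotin substrate so inhibition keeps polarization high; 0% = DMSO wells and 100% = 60 µM reference IDE inhibitor Ii1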
CRFR2-BP ag: agonists of CRF-BP/CRF-R2 complex, primary screen, cell-based, HEK293, calcium dye fluorescence, uHTS. activation, % at 13.2 µM. 350,000 tested, 0.46% active. calcium dye fluorescence (FLIPR); percent of saturating CRF peptide response;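 active = activation of at least 50%, plus an integration ratio under a set limit after plate pattern correction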;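 note: plate controls were neutral control wells without compound for no effect and CRF at EC100 for full effect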
TPT1 inh confirm: Candida albicans TPT1 inhibitors, confirmation, biochemical, fluorescence polarization, triplicate; shares compounds with TPT1 inhibitor; recombinant caTPT1, RNase T1 coupled; inhibition, % at 5 µM; 2,400 tested, 74% active;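 active = inhibition above the primary screen limit, the mean inhibition of all tested compounds plus 3 SD, cut at about 25% in these data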
RNase T1 inh: RNase T1 inhibitors, counter-screen for TPT1 inhibitor project, biochemical, fluorescence polarization; RNase T1 cleavage, 1536-well; shares compounds with TPT1 inhibitor; 2,400 tested, 83% active; inhibition, % at 5 µM;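 active = inhibition above the solvent-only control well mean plus 3 SD, limit set per screening run, cut at about 23% in these data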;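 note: plate controls were DMSO wells with enzyme for no effect and wells without RNase T1 for full effect; inhibitors block cleavage so intact labeled substrate keeps polarization high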
* marks the source's active call; other numbers are inactive results; nt = not tested or not shown. Rows were chosen to be rich in hits. Some 1.5% of all compounds tested hit in one or more screens of this group.

SMILES	TPT1 inhibitor	RTF Ca sens act	RTF Ca sens inh	IDE cell activ	IDE inh	CRFR2-BP ag	TPT1 inh confirm	RNase T1 inh
Nc1nc(N)nc(C2C=CCCC2)n1 (stereo not given)	nt	-2	-3	2	nt	4	nt	nt
CCN(C(=O)COC(=O)c1ccc([N+](=O)[O-])o1)C1CCCCC1	nt	-6	0	1	3	1	nt	nt
O=C(NCCc1ccccc1)c1cnc2ccccc2n1	4	-5	-4	3	-2	-3	nt	nt
NNc1nc2c(-c3ccc(Cl)cc3)nnn2c2ccccc12	39*	3	-7	6	-1	2	23	29*
Cc1cc(NC(=O)OC2CCCCC2)ccc1[N+](=O)[O-]	-2	-5	2	2	3	3	nt	nt
Cc1ccc2c(c1)/C(=C/c1ccc(F)cc1)C(=O)N2	1	-10	3	2	2	-1	nt	nt
Cc1ccccc1N1C(=O)C(Cc2ccc(F)cc2)S/C1=C(\C#N)C(N)=O (stereo not given)	26*	nt	nt	nt	0	-1	7	11
CC(=O)N1c2ccc(F)c(F)c2C[C@H]1C	nt	2	-8	3	2	1	nt	nt
NC(=O)c1cccc(CC(=O)c2ccccc2)c1	74*	-2	-2	5	-4	-2	8	13
CCOc1ccccc1NC(=O)c1cc(SC)ccc1Cl	-6	6	-12	-4	-1	10	nt	nt
O=c1c(/C=C(\O)c2ccc(F)cc2)nc2ccccc2n1-c1ccccc1	62*	51*	-13	-2	2	163*	79*	75*
CCOCCCNCC(=O)Nc1ccc(S(=O)(=O)NC(C)CC)cc1 (stereo not given)	118*	1	-3	0	8	-1	10	12
CCc1ccccc1-n1c(SCC(=O)N2CCCC2)nc2[nH]ncc2c1=O	-4	4	-11	-3	12	-2	nt	nt
CC1CCCCN1c1cc(C#N)c(C#N)cc1[N+](=O)[O-] (stereo not given)	-5	5	7	5	-1	0	nt	nt
O=C(CC1SC(N2CCCC2)=NC1=O)Nc1ccc(C(=O)N2CCN(c3cccc(Cl)c3)CC2)cc1 (stereo not given)	-1	-8	-4	-6	1	1	nt	nt
O=C(Nc1nnc(S(=O)(=O)N2CCCCC2)s1)c1ccc(Cl)cc1	2	4	-7	-2	-1	13	nt	nt
N#CC1(Nc2ccc(S(N)(=O)=O)cc2)CCCC1	nt	2	-2	2	nt	-6	nt	nt
COc1ccc(C)cc1Nc1nc(-c2c[nH]c3ccccc23)cs1	31*	0	-20	-1	11	6	26*	36*
CSCCC(NC(=O)c1ccccc1)C(=O)NCCCn1nc(C)cc1C (stereo not given)	nt	12	6	-4	11	1	nt	nt
CN1CCc2c(sc(NC(=O)c3ccc4ccccc4c3)c2C(N)=O)C1	34*	2	-14	-7	5	nt	25*	34*
CNC(=O)C1CN(C(=O)c2nn(Cc3ccccc3)c(=O)c3ccccc23)c2ccccc2O1 (stereo not given)	nt	nt	nt	nt	nt	-1	nt	nt
COc1ccc(/C=C/C=C2\N=C(SC)SC2=O)cc1	43*	17	-9	-8	3	5	46*	56*
COc1ccc(N(CC(=O)N2CCN(c3cccc(C)c3C)CC2)S(=O)(=O)c2c(C)noc2C)cc1	1	4	3	-2	3	1	nt	nt
Cc1ccc(S(=O)(=O)N2CCN(c3nn(C)c(=O)n(C)c3=O)CC2)cc1C	nt	-1	-9	2	5	0	nt	nt
N#C/C(=C\c1ccc(-c2ccc(F)cc2)o1)C(=O)Nc1nc(-c2cccs2)cs1	-2	16	-2	-2	7	10	nt	nt
SMILES	TPT1 inhibitor	RTF Ca sens act	RTF Ca sens inh	IDE cell activ	IDE inh	CRFR2-BP ag	TPT1 inh confirm	RNase T1 inh
CCCCC(=O)OCC(=O)C1(O)Cc2c(O)c3c(c(O)c2C(OC2CC(NC(=O)C(F)(F)F)C(O)C(C)O2)C1)C(=O)c1c(OC)cccc1C3=O (stereo not given)	nt	9	-29	10	nt	33	nt	nt
COc1ccc(-n2nc3c(N4CCC(C(=O)N5CCC(C)CC5)CC4)nnc(C)c3c2C)cc1	79*	32*	-45	-2	0	16	72*	81*
Cc1cccc(C)c1-n1c(C)cc(/C=N\Nc2ccc([N+](=O)[O-])cn2)c1C	75*	4	-6	1	2	8	67*	79*
O=C(O)CCCNc1cc(N2CCN(C(=O)c3ccco3)CC2)c2noc3c2c1C(=O)c1ccccc1-3	96*	8	-32	0	5	8	170*	141*
O=C(NCc1ccc2c(c1)OCO2)C(=O)NCC1OCCCN1S(=O)(=O)c1cc(F)ccc1F (stereo not given)	3	4	-6	3	1	-2	nt	nt
CN(C)S(=O)(=O)c1ccc(Cl)c(C(=O)OCC(=O)NC(=O)c2cccn2C)c1	125*	5	0	-1	-1	5	10	12
CN(C)c1ccc(/C=C(\NC(=O)c2ccccc2)C(=O)NCCCN2CCOCC2)cc1	18	1	-4	4	-1	6	nt	nt
COC(=O)CC1C(=O)NCCN1C(=O)CSc1nc2ccc([N+](=O)[O-])cc2s1 (stereo not given)	0	-2	-8	-2	7	1	nt	nt
COc1cc(OC)cc(C(=O)NC(=S)N2CCCCCC2)c1	43*	-3	-11	3	-10	0	2	4
COc1ccc(CNC(=O)/C=C/c2cc([N+](=O)[O-])ccc2OC(F)F)cc1OC	37*	1	-8	9	1	-7	7	8
O=c1[nH]c2cc(Cl)ccc2n(CCNc2ncc(C(F)(F)F)cc2Cl)c1=O	2	6	-12	-1	-9	9	nt	nt
COc1ccc(CCC(=O)NC(C)C2CCCO2)cc1 (stereo not given)	5	-1	-11	-2	1	3	nt	nt
C#CCOCCOCCOCCNc1nc(N2CCN(C(=O)CCCCCCCCCCNC(=O)Cn3cc(CCCCCN)nn3)CC2)nc(N2CCN(C(=O)CCCCCCCCCCNC(=O)[C@@H]([C@H](C)O)n3cc(C)nn3)CC2)n1	-1	-4	4	25*	-3	19	nt	nt
CCN(CC(=O)Nc1ccccc1OC)C(=O)CCOc1ccc(C(C)(C)C)cc1	-2	-21	-2	5	-2	0	nt	nt

Source: PubChem
